# From PubChem BioAssay (EPA / NIEHS)
# Inconclusive results are not listed. Calls of active or inactive are those of the source. The calls were made as follows: active = hit-call score of the fitted dose curve at least 0.9, where 1 is the maximum; inconclusive = response in the unintended direction; inactive = score below 0.9.
# Test system: turtle Estrogen Receptor (ESR1), gene 101933533
# Assay: ATG_trERa_XSP1: Attagene TRANS-FACTORIAL Multi-Species (XSP1) HepG2 Assay for turtle Estrogen Receptor (ESR1) (AID 2283781)
# Protocol: ATG_XSP1_multi-species_TRANS is a cell-based, multiplexed assay created by modifying the existing Attagene TRANS-FACTORIAL system to include a panel of nuclear receptors from some or all the following species: human (Homo sapiens), mouse (Mus musculus), frog (Xenopus laevis), zebrafish (Danio rerio), chicken (Gallus gallus), and turtle (Chrysemys picta). The ECOTOX-FACTORIAL format uses HepG2, a human liver cell line, with measurements taken at 24 hours after chemical dosing in a 24-well plate. Xsp1 included 3 nM 6-alpha-fluorotestosterone to partially stimulate the androgen receptor.ATG_trERa_XSP1 is one of 29 assay components measured or calculated from the ATG_XSP1_multi-species_TRANS assay. It is designed to make measurements of mRNA induction, a form of inducible reporter, as detected with fluorescence intensity signals by Reverse transcription polymerase chain reaction (RT-PCR) and Capillary electrophoresis technology.The assay endpoint ATG_trERa_XSP1 was analyzed in the positive analysis fitting direction relative to DMSO as the negative control and baseline of activity. Using a type of inducible reporter, measures of mRNA for gain-of-signal activity can be used to understand the reporter gene at the transcription factor-level as they relate to the gene ER. Furthermore, this assay endpoint can be referred to as a primary readout, because this assay has produced multiple assay endpoints where this one serves a reporter gene function. To generalize the intended target to other relatable targets, this assay endpoint is annotated to the nuclear receptor intended target family, where the subfamily is steroidal.
# Human liver HepG2 cells are transiently transfected with multiple reporter transcription units (MRTUs) in 6-well plates using FuGene 6 reagent (Roche; 3 ml FuGene/1 mg DNA). The MRTU constructs are regulated by a cis-regulating element (promoter). […] A major difference between the CIS and TRANS system is that in CIS activities of endogenous TFs are measured, whereas the TRANS assay evaluates changes in activities of exogenous, chimeric NR-Gal4 proteins. […] At the end of 24 hour incubation, total RNA was isolated using TriZol reagent (Invitrogen). The isolated RNA is then reverse-transcribed using oligo(dT) primer and Mo-MLV reverse transcriptase (Invitrogen) with DNAse I (Ambion) treatment for 30 min. The one-tenth of the produced cDNA was amplified by PCR using Taq DNA polymerase (Invitrogen) and two reporter sequence-specific primers. The PCR products were fluorescently labeled by primer extension with 6-arboxyfluorescein (6-FAM) 5'-labeled reporter sequence-specific primer (2 min at 95 C, 20 s at 68 C and 10 min at 72 C) and these products were digested with 5U of HpaI (New England Biolabs) for 2h at 37 C. The fragments were purified using Qiaquick PCR columns (Qiagen), analyzed on an ABI 3130xL genetic analyzer (Applied Biosystems) with peak positions identified by using a set of X-rhodamine (ROX)-labeled MapMarker1000 molecular weight standards (BioVentures). The raw capillary electrophoresis data was processed using Attagraph software (Attagene).
Compound,outcome,AC50
COC(=O)N(OC)c1ccccc1COc1ccn(-c2ccc(Cl)cc2)n1,inactive,
OC(c1ccc(Cl)cc1)(c1cncnc1)c1ccccc1Cl (centres undefined),,2.12 µM (active)
CC(C)Oc1cc(-n2nc(C(C)(C)C)oc2=O)c(Cl)cc1Cl,,20.8 µM (active)
CCCN(CCC)c1c([N+](=O)[O-])cc(S(N)(=O)=O)cc1[N+](=O)[O-],,33.4 µM (active)
CC(C)(C)c1ccc(CSc2cnn(C(C)(C)C)c(=O)c2Cl)cc1,inactive,
COc1ccc(C(c2ccc(OC)cc2)C(Cl)(Cl)Cl)cc1,,1.32 µM (active)
C=CC1(C)OC(=O)N(c2cc(Cl)cc(Cl)c2)C1=O (centres undefined),,100 µM (active)
CCCCC(CC)COC(=O)c1ccccc1C(=O)OCC(CC)CCCC (centres undefined),inactive,
CCCC1COC(Cn2cncn2)(c2ccc(Cl)cc2Cl)O1 (centres undefined),inactive,
CO/C=C(/C(=O)OC)c1ccccc1Oc1cc(Oc2ccccc2C#N)ncn1,inactive,
CCCCOC(=O)c1ccccc1C(=O)OCCCC,inactive,
CON(C)C(=O)Nc1ccc(Cl)c(Cl)c1,,26.7 µM (active)
COP(=S)(OC)Oc1nc(Cl)c(Cl)cc1Cl,,27.9 µM (active)
C#CCOS(=O)OC1CCCCC1Oc1ccc(C(C)(C)C)cc1 (centres undefined),,44.3 µM (active)
